Screening results deposited in PubChem BioAssay by The Scripps Research Institute Molecular Screening Center.
CHRM1 antagonist: human CHRM1 antagonism; AID 588852; inhibition, % at 3 µM; CHO-K1 hM1, Fluo-8 calcium fluorescence, ACh EC80 antagonist; actives 1.3% (n = 360,000);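 active means percent inhibition above its own plate's cutoff, namely the mean of that plate's compound wells plus 3 SD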;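 further: peak over basal fluorescence ratio during 140 s after agonist addition; 0% = ACh EC80 plus DMSO and 100% = DMSO alone without agonist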
Target sequence (P11229 whole entry, looked up): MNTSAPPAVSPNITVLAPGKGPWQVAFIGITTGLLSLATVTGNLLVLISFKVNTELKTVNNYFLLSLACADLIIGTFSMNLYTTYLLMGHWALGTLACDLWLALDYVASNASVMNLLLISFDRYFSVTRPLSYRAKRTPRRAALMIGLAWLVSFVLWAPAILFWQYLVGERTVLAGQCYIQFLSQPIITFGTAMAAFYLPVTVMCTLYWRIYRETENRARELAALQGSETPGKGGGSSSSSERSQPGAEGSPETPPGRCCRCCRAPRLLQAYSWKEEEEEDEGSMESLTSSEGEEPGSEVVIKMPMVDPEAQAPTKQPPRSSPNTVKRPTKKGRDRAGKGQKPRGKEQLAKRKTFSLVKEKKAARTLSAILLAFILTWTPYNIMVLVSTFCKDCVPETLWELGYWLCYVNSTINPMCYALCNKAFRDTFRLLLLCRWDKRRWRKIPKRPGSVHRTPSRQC
CHRM1 PAM: human CHRM1 positive allosteric modulation; P11229; CHO-K1 hM1, Fluo-8 calcium fluorescence, ACh EC20; 0% = ACh EC20, 100% = maximal ACh; activation, % at 3 µM; actives 0.088% (n = 360,000); in the data active means activation above about 19%, passing the limit was not always enough
M1 ag: agonists of human M1 muscarinic receptor. CHO-K1 hM1, Fluo-8 calcium fluorescence, agonist mode; 0% DMSO, 100% acetylcholine EC100. activation, % at 3 µM. actives 0.33% (n = 360,000). AID 588814;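 active means activation above the run's mean compound activation plus 3 SD, cut at about 16% in these data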;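 further: peak over basal fluorescence ratio within a 140 s kinetic read after compound addition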
CHO-K1 Ca ag: nonselective activator or artifact in parental CHO-K1 cells | Fluo-8 calcium fluorescence; scaled to maximal ATP response, vehicle zero | activation, % at 3 µM | actives 0.48% (n = 360,000); in the data active means activation above about 15%;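 further: untransfected CHO-K1 host cells lacking M1 receptor as counterscreen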
CHO-K1 Ca antag: M1 antagonist counterscreen hit in parental CHO-K1 cells; AID 602250; inhibition, % at 3 µM; actives 0.6% (n = 360,000); ATP-induced calcium, Fluo-8 fluorescence;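 active means inhibition above a per-plate cutoff, the plate's mean sample inhibition plus 3 SD, cut at about 24% in these data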;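 further: 0% = DMSO plus EC80 ATP and 100% = DMSO alone without ATP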
CHO-K1 Ca PAM: nonselective activator or artifact in parental CHO-K1 calcium assay | AID 602247 | activation, % at 3 µM | actives 0.02% (n = 360,000) | ATP EC20, Fluo-8 calcium fluorescence; 0% at ATP EC20, 100% at ATP max;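 active means activation above the run cutoff, the mean activation of all test compounds plus 3 SD, cut at about 40% in these data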;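 further: peak over basal fluorescence ratio in a 140 s read after ATP addition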
* hit, by the source's call. A selection: hits, their analogues and other compounds. The true share with any hit is near 2.4%.

SMILES	CHRM1 antagonist	CHRM1 PAM	M1 ag	CHO-K1 Ca ag	CHO-K1 Ca antag	CHO-K1 Ca PAM
CCOC(=O)CN1C(=N)N(c2nc(NC(C)C)nc(NC(C)C)n2)CC1=O	2	-3	-6	-1	31*	-15
COC(=O)c1cc2c(C)c(C)c3ccccn3c-2c1C(=O)OC	-5	5	-3	1	0	10
CN(Cc1ccccc1)c1nc(CN2CCOCC2)nc2scc(-c3ccccc3)c12	6	-15	-8	0	8	13
CC(=O)c1c(C)[nH]c(C(=O)Nc2ccc(Cl)cc2)c1C	3	-6	6	16*	-1	4
COc1ccc(Cl)cc1Cn1c(C)c(C(=O)NCc2ccc(C#N)cc2)sc1=O	44*	-32	-3	4	-5	8
COc1ccccc1C1N(c2cc(Cl)ccc2OC)C(=O)C2CCCN21 (configuration not stated)	-7	3	-5	0	27*	-13
Cc1sc2ncnc(N3CCN(S(=O)(=O)c4ccc(F)cc4)CC3)c2c1C	29*	-17	-6	14	14	-15
COc1ccc(NC(=O)c2ccc([N+](=O)[O-])o2)cc1	-6	12	1	-1	6	-14
Cc1ccc(S(=O)(=O)c2nc(-c3ccccc3Cl)oc2NCCCN2CCOCC2)cc1	14	-2	-3	2	-2	-1
COc1cc(C(=O)NCCNC(=O)c2ccc(C)nc2)cc(OC)c1OC	4	5	-1	0	-9	4
CCCOc1ccc(C(=O)NCC(c2cccs2)N(C)C)cc1 (configuration not stated)	9	-21	-13	0	9	1
CC(=O)Oc1ccc2c(c1)Oc1cc(OC(C)=O)ccc1C21OC(=O)c2ccccc21	102*	-29	974*	824*	101*	-12
COc1ccc(N2CCN(C(=O)C(=O)c3c[nH]c4ccccc34)CC2)cc1	9	-2	0	3	8	-25
Cn1nc(C(F)(F)F)c(/C=N/OC(=O)c2ccccc2Cl)c1SCc1ccccc1Cl	33*	-28	-7	2	-14	20
N#C/C(=C/c1ccc(N2CCOCC2)o1)C(=O)NC1CCCCC1	2	3	10	7	-7	13
Cc1ccc(C(=O)NNC(=O)c2ccc(NC(=O)C(C)(C)C)cc2)cc1	-7	9	8	15*	4	2
O=[N+]([O-])c1ccc(CN2CCN(c3ccc(F)cc3)CC2)o1	-5	4	-8	11	0	4
Cc1ccc(Cl)cc1NC(=O)C1CC(=O)N(C(C)C)C1 (configuration not stated)	-15	5	-4	0	-5	15
Cc1cc(C)c2c(CN3CCN(CCO)CC3)cc(=O)oc2c1	7	-7	-7	-1	29*	-7
COCCN(C(=S)Nc1cc(C)cc(C)c1)C(C)c1ccco1 (configuration not stated)	0	26*	-3	1	-11	19
CCN1/C(=C/c2ccc3ccccc3[n+]2CCCS(=O)(=O)[O-])C=Cc2cc(C)ccc21	-10	19	8	0	1	-10
CC(C)C[C@@H](CN=[N+]=[N-])N1CCN(C)CCC1=O	-4	0	-10	1	-20	15
CCCCCCCCCCn1c2c(c(=N)c3c1CCC3)CCC2	35*	-12	-1	4	18	17
C=C1c2ccccc2NC(=O)N1c1ccc(C)cc1	-30	3	-3	1	-13	18
CSc1ccccc1OCc1cc(C(=O)N2CCCC2c2nonc2C)no1 (configuration not stated)	-2	0	-3	4	-11	5
SMILES	CHRM1 antagonist	CHRM1 PAM	M1 ag	CHO-K1 Ca ag	CHO-K1 Ca antag	CHO-K1 Ca PAM
O=C(NCC(c1ccco1)N1CCCC1)c1cccc(NS(=O)(=O)c2ccc(Br)cc2)c1 (configuration not stated)	50*	-23	-7	2	-10	6
CCCCNS(=O)(=O)NC(=O)C1=C(N2CCCC2)COC1=O	26	-13	-7	-1	27*	-21
CCC1Oc2ccc(C)cc2N(CC(=O)N(Cc2ccc(C)o2)C2CC(C)(C)NC(C)(C)C2)C1=O (configuration not stated)	29*	-10	-2	1	-7	16
Cc1ccc(Cc2c(C)nc3nc(SCC(=O)NCCCN4CCCC4)nn3c2C)cc1	29*	-25	-12	1	-14	10
COc1ccc(C(=O)C[n+]2ccc3c(c2)nc(-c2ccccc2)n3C)cc1	57*	-22	-12	0	-2	-5
O=C(NCc1ccco1)C12CC3CC(CC(C3)C1)C2	-12	10	-3	-1	1	6
CCCCN1C(=O)/C(=C/C=C2\SCCN2C)SC1=S	24	-15	12	16*	17	2
CCOC(=O)Cc1csc(NC(=O)Nc2ccc(Cl)cc2)n1	32	-11	7	18*	16	-24
O=C(CSc1nc(-c2ccco2)cc(C(F)(F)F)n1)Nc1ccc2c(c1)CCC2	-27	6	0	0	5	-5
OCCC1CN(Cc2cnc(-c3ccccc3)s2)CCN1C1CCCC1 (configuration not stated)	39*	-28	-10	0	13	-10
Cc1cccc(C(=O)Nc2nccs2)c1[N+](=O)[O-]	-8	6	-5	0	-5	22
Cc1ccc(C2/C(=C(\O)c3c(C)nc4c(C)cccn34)C(=O)C(=O)N2CCN(C)C)o1 (configuration not stated)	0	0	-1	5	-6	4
OCC1(Cc2ccccc2)CCN(CCCC2CCCC2)CC1	34*	-21	-5	5	-5	4
Cc1ccc(NC(=O)CC2S/C(=N/N=C/c3ccco3)NC2=O)cc1Cl (configuration not stated)	0	10	-9	1	-10	32
Cc1ccc(-c2c(C(=O)N/N=C/c3cccs3)nnn2-c2nonc2N)cc1	-21	21	18*	13	-15	24
COC(=O)c1cc2occc2n1CC(=O)Nc1ccc(C)cc1C	-18	-2	-7	0	-14	6
O=C(COC(=O)c1cc(Cl)cc(Cl)c1)NCCN1C(=O)CSC1=O	3	-4	-7	0	26*	-14
COCCN(Cc1cc2cc3c(cc2nc1Cl)OCO3)C(=O)Nc1ccc(F)cc1	16	-11	-1	10	-5	5
N#Cc1ccc(C(=O)Nc2nnc(-c3cccs3)o2)cc1	-9	10	-1	0	-5	9
COc1cc(CN2CCN(C(O)(c3ccccc3)c3ccccc3)CC2)cc(OC)c1OC	62*	-28	-9	2	10	-6
COc1ccc2[nH]c3c(Cl)ncnc3c2c1	10	-2	-1	-1	22	-17
